Compounds with a hit are over-represented: about 2.9% of the library has one in this group of screens.
MITF TRPM1 inh = MITF TRPM1 promoter inhibition in SK-MEL-5 cells | actives 0.83% (n = 330,000) | SK-MEL-5 TRPM1 promoter luciferase, 24 h | inhibition, % at 12.5 µM;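 active means mean inhibition across replicates of 60% or more, whatever share of single replicates reaches that level; inconclusive means some that reach 60%, reason not given; inactive means mean inhibition across replicates below 60%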
PfHsp90 set2 = inhibits growth of yeast expressing Plasmodium falciparum Hsp90; S. cerevisiae expressing PfHsp90, BacTiter-Glo ATP, 48 h; yeast lacking PDR1 and PDR3 efflux regulators; actives 0.32% (n = 310,000); AID 504621; inhibition, % at 9.4 µM;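 active means every replicate shows inhibition above about 80%, whatever the replicate mean, limit read from the data; inconclusive means mean inhibition reaches the set limit but some replicate falls short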
NSD2 inh = NSD2 (human) methyltransferase inhibition; O96028; NSD2 peptide methylation, AlphaScreen, 120 min; inhibition, % at 12.5 µM; actives 0.54% (n = 310,000); in the data active means inhibition above about 50%
Target sequence (O96028 whole entry, looked up): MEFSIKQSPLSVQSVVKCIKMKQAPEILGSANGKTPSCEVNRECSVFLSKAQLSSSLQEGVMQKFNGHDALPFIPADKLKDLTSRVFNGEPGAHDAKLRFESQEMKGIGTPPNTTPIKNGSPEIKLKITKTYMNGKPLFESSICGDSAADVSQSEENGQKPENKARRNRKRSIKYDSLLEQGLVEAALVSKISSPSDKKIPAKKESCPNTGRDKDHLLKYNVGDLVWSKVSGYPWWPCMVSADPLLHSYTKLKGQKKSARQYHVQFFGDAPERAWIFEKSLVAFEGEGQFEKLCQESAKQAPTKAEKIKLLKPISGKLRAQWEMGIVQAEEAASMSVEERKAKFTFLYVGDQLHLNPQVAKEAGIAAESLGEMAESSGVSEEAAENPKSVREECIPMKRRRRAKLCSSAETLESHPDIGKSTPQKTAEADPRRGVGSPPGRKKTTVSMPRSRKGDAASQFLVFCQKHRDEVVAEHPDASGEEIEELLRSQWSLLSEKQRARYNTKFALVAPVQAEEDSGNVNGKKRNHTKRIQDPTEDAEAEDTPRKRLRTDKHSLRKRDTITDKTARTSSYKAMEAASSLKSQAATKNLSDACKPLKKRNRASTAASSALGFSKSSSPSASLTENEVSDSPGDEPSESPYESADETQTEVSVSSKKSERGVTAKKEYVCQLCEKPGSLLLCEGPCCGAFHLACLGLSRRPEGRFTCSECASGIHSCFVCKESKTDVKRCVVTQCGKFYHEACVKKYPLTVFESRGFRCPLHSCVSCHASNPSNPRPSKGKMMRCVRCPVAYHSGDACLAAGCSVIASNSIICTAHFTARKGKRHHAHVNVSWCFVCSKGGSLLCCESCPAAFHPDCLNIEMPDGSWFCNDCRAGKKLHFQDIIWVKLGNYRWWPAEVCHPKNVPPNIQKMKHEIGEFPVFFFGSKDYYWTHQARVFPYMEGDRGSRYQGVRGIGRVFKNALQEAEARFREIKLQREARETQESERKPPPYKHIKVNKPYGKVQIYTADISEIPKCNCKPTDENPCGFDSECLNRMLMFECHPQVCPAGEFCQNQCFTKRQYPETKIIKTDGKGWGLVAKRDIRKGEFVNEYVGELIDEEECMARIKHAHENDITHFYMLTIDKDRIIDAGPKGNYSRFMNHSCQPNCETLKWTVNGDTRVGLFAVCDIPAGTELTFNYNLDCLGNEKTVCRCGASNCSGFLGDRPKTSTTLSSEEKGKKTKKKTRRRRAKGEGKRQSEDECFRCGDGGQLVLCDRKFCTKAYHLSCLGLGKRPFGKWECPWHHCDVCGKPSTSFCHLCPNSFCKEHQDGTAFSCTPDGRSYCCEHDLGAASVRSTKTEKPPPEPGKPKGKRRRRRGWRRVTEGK
N-glyco inh = blocks N-linked glycosylation in D54 reporter cells | actives 0.23% (n = 360,000) | reporter increase, % at 12.5 µM | D54 ERlucT glycosylation luciferase reporter, 24 h; percent of 100 nM tunicamycin response;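 active means mean luciferase reporter signal, scaled so untreated is 0 and the glycosylation-blocking control 100, at or above a set limit in every replicate; inconclusive means mean reaches the limit but not every replicate does; inactive means mean below the limit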;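 further: luciferase carries N-glycosylation sites so blocking glycosylation raises the light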
Wnt bcat act = activators of Wnt/beta-catenin signaling | activation, % at 9.35 µM | actives 1.2% (n = 300,000) | AID 743398 | Wnt/beta-catenin reporter cell assay, activator, plate reader; in the data active means activation above about 30%, passing the limit was not always enough; inconclusive means no clear call, values can overlap the other calls
MITF TRPM1 HTS = MITF TRPM1 promoter activation in melanoma cells; AID 588334; SK-MEL-5 TRPM1-promoter luciferase, 24 h; % of positive control, neutral wells = 0; actives 0.75% (n = 300,000); activation, % at 12.5 µM;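 active means mean activation of at least 80% with every replicate also reaching 80%; inconclusive means mean reaches 80% but some replicate falls short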
Each line names hits and unclear results; the compound was inactive in the other large screens.

CC(=O)Nc1ccc(NC(=O)C/C(C)=N/NC(=O)c2cccc3ccccc23)cc1	none
OC(c1cccc(CN2CCCCC2)c1)c1ncc(-c2cccc(C(F)(F)F)c2)[nH]1 (stereo not given)	none (no result: MITF TRPM1 inh, PfHsp90 set2, MITF TRPM1 HTS)
COC(=O)Nc1nnc(-c2ccccc2Cl)s1	MITF TRPM1 HTS 88 (no result: Wnt bcat act)
Cc1nc2ncnn2c(C)c1C/C=C/c1ccccc1	none
O=C(Cc1csc(Nc2nc(=S)[nH]c3ccccc23)n1)NCCCN1CCN(c2ccccc2F)CC1	MITF TRPM1 inh 66
O=C(NCCc1ccccc1)c1cccc([N+](=O)[O-])c1	MITF TRPM1 HTS 94 (no result: Wnt bcat act)
CCCCCc1ccc(-c2ccc(/C=C/C(=O)O)cc2)nc1	none
CC(=O)C(Cc1ccccc1)NC(=O)CN1c2cccc3cccc(c23)S1(=O)=O (stereo not given)	none
O=C(Oc1cccc2cccnc12)c1cccc(-n2cnnn2)c1	Wnt bcat act 77
Cc1ccc(NC(=O)c2ccccc2)cc1C	none (no result: NSD2 inh)
COc1ccccc1NS(=O)(=O)c1ccc(NC(=O)c2[nH]nc(OC)c2[N+](=O)[O-])cc1	none
COc1ccc(-c2[nH]ncc2C=O)cc1OC	none
O=C(/C=C/c1ccccc1Cl)NCCc1ccccc1	MITF TRPM1 HTS 87
Oc1ccc(/C=N/Nc2ccnc3cc(Cl)ccc23)c(O)c1	none
O=C(Nc1cccc(C(F)(F)F)c1)Oc1ccc(Cl)c2cccnc12	PfHsp90 set2 124.3 (no result: NSD2 inh)
COC(=O)c1ccc(COc2ccc(/C=N/Nc3cccc(C(=O)O)c3)cc2)cc1	none
Oc1ccc(/C(Cc2ccc3ccccc3n2)=N\Nc2ccccc2)c(O)c1	none
COc1ccc(Nc2nc(N)nc(CSc3nccn3C)n2)cc1	Wnt bcat act 56
Nc1ccc2c(c1)C(=O)c1ccccc1C2=O	Wnt bcat act 40, MITF TRPM1 HTS 104 (no result: PfHsp90 set2)
Cc1cccc(NC(=O)c2ccccn2)c1C	Wnt bcat act 36.3
CC(C)c1ccc(/C=C2\SC(=S)N(CCC(=O)N3CCCCC3CCO)C2=O)cc1 (stereo not given)	MITF TRPM1 inh 76.2 (no result: NSD2 inh)
Oc1c(C(c2ccccc2)N2CCOCC2)ccc2ccccc12 (stereo not given)	PfHsp90 set2 101
O=[N+]([O-])c1c(Nc2ccccc2O)cc(Cl)c2nonc12	MITF TRPM1 inh 106
CC1CCCCN1S(=O)(=O)c1ccc(C(=O)N(CCCN(C)C)c2nc3ccc(Br)cc3s2)cc1 (stereo not given)	MITF TRPM1 inh 94.5
COC(=O)C1=C(C)NC(=S)NC1c1cccc(OC)c1 (stereo not given)	none (no result: MITF TRPM1 inh, PfHsp90 set2, N-glyco inh, MITF TRPM1 HTS)
O=C(NCC(c1ccco1)N1CCc2ccccc2C1)C(=O)Nc1ccccc1 (stereo not given)	none
O=C(NCC1CCCCC1)c1cc(Br)ccc1Cl	none
COc1ccc(C(=O)/C=C/N(C)C)cc1	Wnt bcat act 66 (no result: MITF TRPM1 HTS)
COc1cccc(NC(=O)c2ccc(C(=O)c3ccccc3)o2)c1	Wnt bcat act 37, MITF TRPM1 HTS inconclusive
COc1ccc2cc3cc(C(=O)Nc4ccccc4N4CCN(C)CC4)oc3nc2c1	MITF TRPM1 inh 66 (no result: NSD2 inh)
Cc1[nH]c(=O)nc(NN=Cc2ccc(Cl)cc2)c1C(=O)Nc1ccc(Cl)cc1	none
O=[N+]([O-])c1ccc(-c2ccc(/C=N/Nc3nc(N4CCCC4)nc(N4CCCC4)n3)o2)cc1	MITF TRPM1 inh 68 (no result: NSD2 inh)
COc1ccc(C(=O)Nc2cc3c4c(c2)CC(=O)N4CCC3)c(OC)c1	MITF TRPM1 HTS 86.5 (no result: PfHsp90 set2, Wnt bcat act)
O=C(Nc1ccc(-c2nc3cc(NC(=O)c4cccs4)ccc3o2)cc1)c1cccs1	MITF TRPM1 inh 73 (no result: PfHsp90 set2, Wnt bcat act)
Cc1cc(N2CCN(C)CC2)nc2ccc(NC(=S)NCCN3CCc4ccccc4C3)cc12	MITF TRPM1 inh 77.8
O=C(/C=C/c1ccccc1Cl)NCc1ccccc1	none
CC(C)N(C(=O)Nc1ccc2nsnc2c1)C(C)C	NSD2 inh 104 (no result: MITF TRPM1 inh, PfHsp90 set2, N-glyco inh, MITF TRPM1 HTS)
O=C(Nc1cccc(S(=O)(=O)C(F)(F)F)c1)[C@@H]1O[C@H](CO)[C@@H](O)[C@H]1O	none (no result: MITF TRPM1 inh, PfHsp90 set2, MITF TRPM1 HTS)
O=C(Nc1ccc(NC(=O)C2CCCCC2)nc1)c1ccccn1	Wnt bcat act inconclusive, MITF TRPM1 HTS 94 (no result: PfHsp90 set2)
CCOC(=O)c1ccc(NC(=O)N2CCCCCC2)cc1	Wnt bcat act 37, MITF TRPM1 HTS 98
COC(=O)c1c(NC(C)=O)sc(C(=O)Nc2ccccc2F)c1C	Wnt bcat act 37
CC(=O)Nc1ccc(S(=O)(=O)C(C#N)c2nc3ccccc3nc2NCCCO)cc1 (stereo not given)	none
Cc1cccc(N2CCN(C(=S)Nc3ccc4nc(N5CCN(C)CC5)cc(C)c4c3)CC2)c1C	MITF TRPM1 inh 96.0 (no result: NSD2 inh)
C/C(=N\NC(=O)c1ccc(O)cc1)c1ccc2c(c1)OCCO2	none
